Results: PubChem BioAssay
“And” between values parts separate entries of the source, which are not always exact repeats. Equal values may be shown once. Inconclusive results are not listed. The source made the active and inactive calls.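 The calls were made as follows, unless noted: active = GFP signal, as percent of the solvent control, above the screen mean plus 3 SD, about 149; inconclusive = no reading because the compound's own fluorescence upset strain identification; inactive = the rest.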

How the values were obtained:
[1] = yeast TOR pathway RPL19A-GFP modulators, primary screen, cell-based, S. cerevisiae, multiplex flow cytometry (AID 1862; in the data active = percent of DMSO control GFP below about 86%;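 also: lower values mimic rapamycin by blocking the RPL19A rise seen in DMSO cells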); conditions: S. cerevisiae RPL19A-GFP strain, flow cytometry fluorescence, 3 h; at 10 µM; stronger effect = lower value
[2] = modulators of MEP2-GFP levels in yeast, primary screen, S. cerevisiae, multiplex flow cytometry (AID 1867;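 active = GFP response, as percent of the DMSO control, above the screen-wide mean plus 3 SD, about 139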;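 also: median GFP channel fluorescence of barcode-gated MEP2-GFP cells measured by flow cytometry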); conditions: S. cerevisiae MEP2-GFP strain, 3 h, at 10 µM, stronger effect = higher value, 100% means same as DMSO wells
[3] = modulators of CIT2-GFP expression in yeast, primary screen, S. cerevisiae, GFP fusion, multiplex flow cytometry (AID 1870;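 active = percent response above a set limit, the screen-wide mean plus 3 SD, cut at about 130% in these data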;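 also: barcoded CIT2-GFP strain pooled with four other GFP strains with rapamycin as positive control; median GFP fluorescence per well over plate mean of DMSO wells so 100% = DMSO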); conditions: 3 h, at 10 µM, stronger effect = higher value
[4] = modulators of LAP4-GFP expression in yeast, primary screen, S. cerevisiae, multiplex flow cytometry (AID 1873); conditions: 3 h, at 10 µM, stronger effect = higher value
[5] = modulators of AGP1-GFP expression in yeast TOR pathway, primary screen, cell-based, multiplex flow cytometry, S. cerevisiae (AID 1887;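 active = GFP signal above the screen-wide mean plus 3 SD, that is over about 124.5% of the solvent control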;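 also: AGP1-GFP fusion strain of S. cerevisiae within a five-strain barcoded multiplex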); conditions: 3 h, at 10 µM, stronger effect = higher value
[6] = inhibitors of CD8+ T cell-vesicle binding, pilot screen, LFA-1/ICAM-1 modulator project, MLPCN validation set, flow cytometry (AID 2523;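 active = response below a set limit, under 55% cells CD8-positive and vesicle-bound, and CD8 cells' 90th-percentile brightness under 279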;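 as to vesicle binding response: mean PE anti-B7-1 fluorescence of CD8+ cells relative to row control; 100% = QL9-loaded vesicles with DMSO vehicle in the same plate row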); conditions: 2C mouse CD8+ T cells, at 7 µM, stronger effect = lower value; double positive events: measured here: CD8+/vesicle+ event percentage
[7] = target: Integrin beta-1 (Homo sapiens) + Integrin alpha-4 (Homo sapiens) (UniProt P13612+P05556); experiment: inhibition of HUTS-21 binding to VLA-4, pilot screen, VLA-4 allosteric modulator project, U937 cells, HUTS-21 mAb, flow cytometry, validation set (AID 2674;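 active = inhibition above 50%, about 3 SD of the validation set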;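 also: antibody binding induced by the VLA-4 ligand LDV present at three times its Kd; 0% = LDV ligand with antibody and no compound and 100% = antibody without LDV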); conditions: HUTS-21 LIBS mAb binding, at 6.7 µM, stronger effect = higher value, binding induced by LDV ligand
[8] = superoxide lowering in aged yeast cells, pilot screen, validation compound set (AID 2706;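 active = superoxide response below 65% of plate, a cut near 3 SD across the whole screen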;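 also: yeast exposed to compound for one week at 30 degrees C before staining; 100% = mean of all compound wells on the same plate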); conditions: S. cerevisiae aging, superoxide DHE fluorescence; at 10 µM; stronger effect = lower value
[9] = target: Beta-adrenergic receptor kinase 1 (Homo sapiens) (UniProt P25098); experiment: GRK2 binders displacing RNA aptamer, biochemical, validation, human GRK2, bead flow cytometry (AID 488806;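 active = aptamer binding inhibition above 30%, about 3 SD of noise from non-fluorescent compounds; inactive = inhibition at or below 30%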); conditions: bead-bound GRK2, FAM-aptamer displacement, at 10 µM, stronger effect = higher value
[10] = target: Beta-2 adrenergic receptor (Homo sapiens) (UniProt P07550); experiment: beta2AR agonists driving receptor internalization, pilot screen, cell-based, FAP fluorogen, flow cytometry, validation set (AID 504459;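 active = percent response above 42, roughly 3 SD of non-fluorescent test compounds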;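 also: agonist-driven loss of surface beta2AR via internalization measured by FAP dye flow cytometry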); conditions: Am2.2-beta2AR cells, FAP surface receptor flow cytometry; at 10 µM; stronger effect = higher value
[11] = target: AP-2 complex subunit beta (Homo sapiens) (UniProt P63010); experiment: inhibitors of arrestin peptide binding to AP2, pilot screen, biochemical, validation set, GST-AP2 beads, flow cytometry (AID 504541;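 active = inhibition above 54%, about 3 SD of non-fluorescent compounds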;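 also: AP2 carries R879A mutation and is captured from E. coli lysate; bead-bound FITC arrestin peptide fluorescence measuring arrestin peptide binding to AP2; 0% = DMSO wells and 100% = excess unlabeled arrestin peptide control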); conditions: FITC arrestin peptide, at 10 µM, stronger effect = higher value, AP2 beta2 appendage fragment, R879A mutant
[12] = yeast V-ATPase proton transport modulators, S. cerevisiae, pHLuorin, HTS validation (AID 504600; in the data active = response above about 15%;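 also: plate controls were DMSO for no effect and reference compound for full effect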); conditions: S. cerevisiae pHLuorin cytosolic pH, at 10 µM, stronger effect = higher value
[13] = tested on: anti-desmoglein-3 scFv antibody binding to human DSG3; experiment: inhibitors of anti-DSG3 scFv binding to DSG3, pilot screen, biochemical, validation compound set, bead-based, flow cytometry (AID 588368;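 active = binding below the plate cutoff, the plate median minus 3 SD, with a reading above zero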;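 also: signal is the median channel fluorescence of bead-bound GFP antibody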); conditions: Protein G beads, DSG3-Fc, scFv-GFP binding, at 10 µM, stronger effect = lower value
[14] = inhibitors of fungal efflux pumps CDR1, CDR2, MDR1, pilot screen, validation compound set, multiplex, phenotypic (AID 588506;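 active = efflux inhibition above 0.42, the validation set average plus 4 SD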;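 also: Nile Red retained in cells so higher fluorescence means more efflux inhibition; 0 = negative control wells and 1 = enniatin B 25 µM full block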); conditions: S. cerevisiae pump-expressing triplex, Nile Red efflux flow cytometry; at 10 µM; stronger effect = higher value; the pumps come from Candida albicans
[15] = target: ATP-binding cassette sub-family B member 6 (Homo sapiens) (UniProt Q9NP58); experiment: ABCB6 transporter inhibitors, pilot screen, K562-ABCB6 cells, flow cytometry, validation set (AID 588550;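 active = inhibition above the screen-wide mean plus 3 SD, about 51%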;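 also: 0% = DMSO wells and 100% = benzethonium chloride 70 µM positive control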); conditions: K562-ABCB6 porphyrin accumulation, 1 h, at 10 µM, stronger effect = higher value
[16] = promoters of myeloid differentiation in arrested cells, primary screen, cell-based, GFP/MAC1 double positive, flow cytometry, validation set (AID 588685;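 active = differentiation response of at least 50%, scaled between solvent and reference control, from cells with both markers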;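 also: compound exposure lasts four days before antibody staining and flow analysis; 0% = DMSO wells and 100% = 5 µM fulvestrant positive control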); conditions: ER-HoxA9 marrow cells, stronger effect = higher value, normalized: vehicle 0, fulvestrant 100

Chain of ATP-binding cassette sub-family B member 6 (Homo sapiens) (Q9NP58 whole entry, looked up): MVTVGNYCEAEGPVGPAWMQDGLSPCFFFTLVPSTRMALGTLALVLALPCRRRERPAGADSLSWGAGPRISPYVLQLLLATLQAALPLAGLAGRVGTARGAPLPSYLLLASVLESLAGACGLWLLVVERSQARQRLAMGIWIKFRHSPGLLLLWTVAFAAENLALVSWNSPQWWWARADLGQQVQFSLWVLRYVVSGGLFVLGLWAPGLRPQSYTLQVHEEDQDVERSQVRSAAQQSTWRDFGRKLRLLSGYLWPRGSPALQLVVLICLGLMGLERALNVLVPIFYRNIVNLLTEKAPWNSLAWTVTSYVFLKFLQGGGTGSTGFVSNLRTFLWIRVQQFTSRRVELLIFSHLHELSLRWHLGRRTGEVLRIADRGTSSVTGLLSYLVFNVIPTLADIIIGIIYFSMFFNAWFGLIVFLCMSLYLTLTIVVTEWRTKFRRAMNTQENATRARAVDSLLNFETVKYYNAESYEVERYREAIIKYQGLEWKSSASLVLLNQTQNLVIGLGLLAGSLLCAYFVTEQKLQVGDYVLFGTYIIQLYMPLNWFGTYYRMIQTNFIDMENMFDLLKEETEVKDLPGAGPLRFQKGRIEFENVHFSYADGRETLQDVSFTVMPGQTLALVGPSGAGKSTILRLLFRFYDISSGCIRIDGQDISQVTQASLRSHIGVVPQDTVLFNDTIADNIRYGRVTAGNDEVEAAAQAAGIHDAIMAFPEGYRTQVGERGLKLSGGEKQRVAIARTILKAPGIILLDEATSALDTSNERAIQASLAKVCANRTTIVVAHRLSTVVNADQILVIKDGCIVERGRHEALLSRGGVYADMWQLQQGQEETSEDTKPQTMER
Chain of Beta-adrenergic receptor kinase 1 (Homo sapiens) (P25098 whole entry, looked up): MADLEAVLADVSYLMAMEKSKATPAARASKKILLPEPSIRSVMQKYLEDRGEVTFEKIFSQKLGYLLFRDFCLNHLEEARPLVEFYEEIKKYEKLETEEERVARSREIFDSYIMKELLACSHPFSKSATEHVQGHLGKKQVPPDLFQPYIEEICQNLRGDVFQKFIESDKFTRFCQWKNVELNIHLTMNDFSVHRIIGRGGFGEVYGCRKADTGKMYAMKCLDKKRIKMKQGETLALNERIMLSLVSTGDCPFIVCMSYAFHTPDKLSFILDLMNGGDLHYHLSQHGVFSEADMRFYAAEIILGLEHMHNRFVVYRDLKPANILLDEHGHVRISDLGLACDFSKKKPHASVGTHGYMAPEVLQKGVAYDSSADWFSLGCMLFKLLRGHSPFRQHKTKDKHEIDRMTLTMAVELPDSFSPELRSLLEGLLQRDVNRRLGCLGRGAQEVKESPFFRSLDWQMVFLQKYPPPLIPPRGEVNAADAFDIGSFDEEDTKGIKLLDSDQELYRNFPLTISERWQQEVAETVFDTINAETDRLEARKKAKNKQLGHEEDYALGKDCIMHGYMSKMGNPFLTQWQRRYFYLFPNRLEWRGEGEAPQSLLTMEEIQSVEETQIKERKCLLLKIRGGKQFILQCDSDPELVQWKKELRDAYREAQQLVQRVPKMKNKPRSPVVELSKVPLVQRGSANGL
Chain of Beta-2 adrenergic receptor (Homo sapiens) (P07550 whole entry, looked up): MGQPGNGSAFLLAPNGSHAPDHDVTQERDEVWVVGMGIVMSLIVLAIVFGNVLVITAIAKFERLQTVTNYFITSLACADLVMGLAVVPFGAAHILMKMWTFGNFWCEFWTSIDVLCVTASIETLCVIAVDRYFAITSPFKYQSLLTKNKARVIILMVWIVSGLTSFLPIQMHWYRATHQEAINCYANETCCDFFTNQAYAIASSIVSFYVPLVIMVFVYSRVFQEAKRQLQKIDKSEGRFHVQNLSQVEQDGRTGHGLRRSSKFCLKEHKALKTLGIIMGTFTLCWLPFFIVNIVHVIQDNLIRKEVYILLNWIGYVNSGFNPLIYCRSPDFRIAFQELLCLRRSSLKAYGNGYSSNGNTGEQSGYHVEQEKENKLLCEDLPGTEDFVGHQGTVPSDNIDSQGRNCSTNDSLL
Chain of AP-2 complex subunit beta (Homo sapiens) (P63010 whole entry, looked up, the tested form may be a part, one chain of several): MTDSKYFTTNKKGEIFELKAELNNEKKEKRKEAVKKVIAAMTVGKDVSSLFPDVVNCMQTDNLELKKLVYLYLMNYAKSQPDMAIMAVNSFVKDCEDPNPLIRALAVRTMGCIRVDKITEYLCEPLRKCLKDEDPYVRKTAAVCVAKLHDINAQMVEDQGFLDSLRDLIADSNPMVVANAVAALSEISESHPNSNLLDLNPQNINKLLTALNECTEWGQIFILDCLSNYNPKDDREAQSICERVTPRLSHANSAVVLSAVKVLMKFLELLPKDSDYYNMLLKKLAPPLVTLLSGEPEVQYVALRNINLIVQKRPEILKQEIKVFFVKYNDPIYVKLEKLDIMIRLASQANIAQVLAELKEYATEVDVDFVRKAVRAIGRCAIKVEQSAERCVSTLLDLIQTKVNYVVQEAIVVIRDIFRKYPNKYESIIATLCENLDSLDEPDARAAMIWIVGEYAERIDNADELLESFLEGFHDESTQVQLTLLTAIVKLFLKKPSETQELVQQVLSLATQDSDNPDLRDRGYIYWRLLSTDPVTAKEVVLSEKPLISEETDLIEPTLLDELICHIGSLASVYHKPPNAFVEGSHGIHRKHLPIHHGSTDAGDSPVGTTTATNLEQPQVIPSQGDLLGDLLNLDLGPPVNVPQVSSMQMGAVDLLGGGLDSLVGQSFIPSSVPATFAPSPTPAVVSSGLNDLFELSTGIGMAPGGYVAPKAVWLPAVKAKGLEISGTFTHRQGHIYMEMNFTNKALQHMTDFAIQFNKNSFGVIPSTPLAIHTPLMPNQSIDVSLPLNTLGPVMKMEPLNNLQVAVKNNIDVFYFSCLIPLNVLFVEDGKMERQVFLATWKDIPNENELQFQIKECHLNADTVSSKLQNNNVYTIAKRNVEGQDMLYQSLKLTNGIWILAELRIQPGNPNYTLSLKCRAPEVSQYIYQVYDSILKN
Chain of Integrin beta-1 (Homo sapiens) + Integrin alpha-4 (Homo sapiens) (P05556 whole entry, looked up): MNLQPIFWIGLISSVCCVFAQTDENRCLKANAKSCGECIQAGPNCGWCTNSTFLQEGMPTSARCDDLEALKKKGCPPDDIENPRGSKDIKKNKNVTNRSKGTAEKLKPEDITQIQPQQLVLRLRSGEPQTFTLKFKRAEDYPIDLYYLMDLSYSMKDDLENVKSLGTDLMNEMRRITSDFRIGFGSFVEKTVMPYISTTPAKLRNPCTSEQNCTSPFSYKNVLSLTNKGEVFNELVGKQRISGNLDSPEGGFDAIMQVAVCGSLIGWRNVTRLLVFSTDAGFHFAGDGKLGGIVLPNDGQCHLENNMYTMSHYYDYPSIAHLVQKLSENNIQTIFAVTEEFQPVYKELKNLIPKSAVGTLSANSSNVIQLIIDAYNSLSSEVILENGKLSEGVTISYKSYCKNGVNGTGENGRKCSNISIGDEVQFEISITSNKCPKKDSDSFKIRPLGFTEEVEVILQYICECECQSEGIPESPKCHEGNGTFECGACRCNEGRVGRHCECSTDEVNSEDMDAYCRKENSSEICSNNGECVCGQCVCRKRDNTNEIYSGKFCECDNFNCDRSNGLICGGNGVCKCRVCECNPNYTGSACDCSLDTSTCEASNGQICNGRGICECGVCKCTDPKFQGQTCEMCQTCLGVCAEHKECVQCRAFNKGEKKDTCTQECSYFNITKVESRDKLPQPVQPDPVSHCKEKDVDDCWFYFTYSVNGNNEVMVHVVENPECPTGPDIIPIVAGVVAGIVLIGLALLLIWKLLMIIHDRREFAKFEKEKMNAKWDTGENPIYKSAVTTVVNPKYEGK
Chain of Integrin beta-1 (Homo sapiens) + Integrin alpha-4 (Homo sapiens) (P13612 whole entry, looked up): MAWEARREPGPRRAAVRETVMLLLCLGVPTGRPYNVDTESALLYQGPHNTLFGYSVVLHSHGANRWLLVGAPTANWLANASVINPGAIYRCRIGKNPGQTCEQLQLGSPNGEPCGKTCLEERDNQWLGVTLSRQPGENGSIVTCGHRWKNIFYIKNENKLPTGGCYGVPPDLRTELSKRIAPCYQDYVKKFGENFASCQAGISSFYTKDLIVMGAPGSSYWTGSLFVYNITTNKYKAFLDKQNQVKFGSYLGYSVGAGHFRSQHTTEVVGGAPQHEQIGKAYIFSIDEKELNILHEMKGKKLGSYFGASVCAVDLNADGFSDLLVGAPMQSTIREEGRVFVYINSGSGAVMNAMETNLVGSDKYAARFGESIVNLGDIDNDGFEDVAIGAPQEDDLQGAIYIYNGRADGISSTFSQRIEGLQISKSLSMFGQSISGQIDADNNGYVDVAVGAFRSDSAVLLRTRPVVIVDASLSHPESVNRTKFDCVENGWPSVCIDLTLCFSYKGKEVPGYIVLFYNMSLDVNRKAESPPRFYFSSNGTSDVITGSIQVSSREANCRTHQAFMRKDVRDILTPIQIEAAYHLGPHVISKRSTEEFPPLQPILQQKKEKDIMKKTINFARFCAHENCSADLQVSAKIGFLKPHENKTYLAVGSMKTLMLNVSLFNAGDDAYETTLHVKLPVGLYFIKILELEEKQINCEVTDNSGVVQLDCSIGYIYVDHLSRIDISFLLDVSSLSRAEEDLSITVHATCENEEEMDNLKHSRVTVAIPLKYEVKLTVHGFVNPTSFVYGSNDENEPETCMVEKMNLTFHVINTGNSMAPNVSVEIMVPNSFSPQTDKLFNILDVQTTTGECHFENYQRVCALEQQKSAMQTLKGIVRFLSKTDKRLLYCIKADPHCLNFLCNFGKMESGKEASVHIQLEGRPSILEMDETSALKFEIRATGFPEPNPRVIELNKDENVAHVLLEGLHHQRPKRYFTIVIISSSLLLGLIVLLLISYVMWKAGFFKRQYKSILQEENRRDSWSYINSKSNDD

Row | Compound | percent of DMSO control GFP [1] | GFP response vs DMSO [2] | percent response of DMSO control [3] | GFP response vs DMSO [4] | GFP response, % of DMSO [5] | double positive events [6] | vesicle binding response [6] | inhibition [7] | superoxide response (% of plate) [8] | aptamer binding inhibition [9] | response [10] | inhibition [11] | response [12] | binding (% of control) [13] | efflux inhibition (fraction of control) [14] | inhibition [15] | differentiation response [16]
1 | O=C(NCCc1c[nH]c2ccccc12)c1cccnc1 | 101% (inactive) | 101% (inactive) | 98.6% (inactive) | 113% (inactive) | 103% (inactive) | 61.5% | 188% (inactive) | 2.3% (inactive) | 93.7% (inactive) | 3% (inactive) | -0.09% (inactive) | 17.6% (inactive) | -6.3% (inactive) | 90.1% (inactive) | 0.3 (inactive) | 6% (inactive) | 12% (inactive)
2 | Fc1ccc(C(c2ccc(F)cc2)N2CCN(C/C=C/c3ccccc3)CC2)cc1 | 94.6% (inactive) | 131% (inactive) | 104% (inactive) | 80.9% (inactive) | 97% (inactive) | 56.3% | 215% (inactive) | -1.3% (inactive) | 108% (inactive) | 4% (inactive) | 6.79% (inactive) | 2.83% (inactive) | -0.13% (inactive) | 110% (inactive) | -0.02 (inactive) | 1% (inactive) | 4.09% (inactive)
3 | CN1/C(=C\C=Nc2ccccc2)C(C)(C)c2ccccc21 | 102% (inactive) | 102% (inactive) | 98.3% (inactive) | 103% (inactive) | 113% (inactive) | 61.9% | 196% (inactive) |  | 101% (inactive) | -1% (inactive) | -50.9% (inactive) | 11.8% (inactive) | 0.09% (inactive) | 116% (inactive) | 0 (inactive) |  | 2.89% (inactive)
4 | O=C(Cc1c[nH]c2ccccc12)OCCOC(=O)Cc1c[nH]c2ccccc12 | 104% (inactive) | 96.6% (inactive) | 110% (inactive) | 100% (inactive) | 101% (inactive) | 60.9% | 111% (inactive) | -3.77% (inactive) | 103% (inactive) | -1% (inactive) | -3.51% (inactive) | -12.4% (inactive) | 1.88% (inactive) | 99.6% (inactive) | -0.12 (inactive) | -4% (inactive) | -4.57% (inactive)
5 | Cc1nc(NCc2ccco2)c(C#N)c2c1COC(C)(C)C2 | 102% (inactive) | 98.7% (inactive) | 96.5% (inactive) | 102% (inactive) | 92.4% (inactive) | 57.7% | 99.2% (inactive) | -9.13% (inactive) | 123% (inactive) | 4% (inactive) | 7.11% (inactive) | -2% (inactive) | 12% (inactive) | 98.8% (inactive) | -0.31 (inactive) | 15% (inactive) | -1.65% (inactive)
6 | COc1cc(NS(=O)(=O)c2ccc(N)cc2)nc(OC)n1 | 98.8% (inactive) | 102% (inactive) | 105% (inactive) | 96.5% (inactive) | 98.2% (inactive) | 60.1% | 102% (inactive) | -1.74% (inactive) | 113% (inactive) | 3% (inactive) | 1.82% (inactive) | 18.1% (inactive) | 0.53% (inactive) | 96.4% (inactive) | 0.01 (inactive) | -1% (inactive) | 14.9% (inactive)
7 | CCOc1cc2c(cc1OCC)C(c1ccccc1)N(c1ccc(C(=O)O)cc1)C(=O)C2 (configuration not stated) | 106% (inactive) | 109% (inactive) | 95.5% (inactive) | 113% (inactive) | 107% (inactive) | 61.4% | 151% (inactive) | 11% (inactive) | 92% (inactive) | -1% (inactive) | 3.08% (inactive) | -11.9% (inactive) | 1.91% (inactive) | 96.8% (inactive) | -0.1 (inactive) | 7% (inactive) | 8.59% (inactive)
8 | Cc1ccc(OCc2nc(-c3cccnc3)no2)cc1C | 92% (inactive) | 124% (inactive) | 99.2% (inactive) | 75.4% (inactive) | 88% (inactive) | 60.5% | 221% (inactive) | -7.12% (inactive) | 101% (inactive) | 1% (inactive) | -15.7% (inactive) | 1.06% (inactive) | 3.35% (inactive) | 98.3% (inactive) | 0.27 (inactive) | 9% (inactive) | 2.46% (inactive)
9 | c1ccc(Nc2ccccn2)nc1 | 98.6% (inactive) | 105% (inactive) | 88.2% (inactive) | 115% (inactive) | 100% (inactive) | 59.3% | 190% (inactive) | -3.16% (inactive) | 97.5% (inactive) | 3% (inactive) | -8.84% (inactive) | -0.14% (inactive) | -2.96% (inactive) | 103% (inactive) | 0.26 (inactive) | 4% (inactive) | 7.2% (inactive)
10 | CC1(C)S[C@@H]2[C@H](NC(=O)[C@H](N)c3ccccc3)C(=O)N2[C@H]1C(=O)O | 94.2% (inactive) and 101% (inactive) | 112% (inactive) and 102% (inactive) | 110% (inactive) and 102% (inactive) | 73.2% (inactive) and 108% (inactive) | 93.1% (inactive) and 112% (inactive) | 68.4% and 59.6% | 234% (inactive) and 191% (inactive) | 6.46% (inactive) and 15.1% (inactive) | 95.9% (inactive) and 95% (inactive) | 4% (inactive) and 7% (inactive) | -4.57% (inactive) and -17.9% (inactive) | 0.2% (inactive) and -9.24% (inactive) | 4.43% (inactive) and -37.5% (inactive) | 108% (inactive) and 102% (inactive) |  | 4% (inactive) and 0% (inactive) | -1.64% (inactive) and -7.94% (inactive)
